Results: PubChem BioAssay AID697 (Columbia University Molecular Screening Center, 2007)
Among all 96,000 compounds or so, about 100 (0.1%) were called active.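 The calls were made as follows: active = activation at 2 µM above a set limit, the mean plus 5 SD (cut at about 37% in these data); inactive = the rest.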 The sample as a whole holds a higher share of actives than the screen did.

Biological target: Tyrosine-protein phosphatase non-receptor type 22 (Homo sapiens) (UniProt Q9Y2R2)
Test: enhancers of human PTPN22 catalytic activity – biochemical, DiFMUP fluorescence, 2 µM, primary screen (AID 697)
Settings: recombinant LYP, at 2 µM, active compounds read high, 0 = plate median, 100 = signal doubled

Chain of Tyrosine-protein phosphatase non-receptor type 22 (Homo sapiens) (Q9Y2R2 whole entry, looked up): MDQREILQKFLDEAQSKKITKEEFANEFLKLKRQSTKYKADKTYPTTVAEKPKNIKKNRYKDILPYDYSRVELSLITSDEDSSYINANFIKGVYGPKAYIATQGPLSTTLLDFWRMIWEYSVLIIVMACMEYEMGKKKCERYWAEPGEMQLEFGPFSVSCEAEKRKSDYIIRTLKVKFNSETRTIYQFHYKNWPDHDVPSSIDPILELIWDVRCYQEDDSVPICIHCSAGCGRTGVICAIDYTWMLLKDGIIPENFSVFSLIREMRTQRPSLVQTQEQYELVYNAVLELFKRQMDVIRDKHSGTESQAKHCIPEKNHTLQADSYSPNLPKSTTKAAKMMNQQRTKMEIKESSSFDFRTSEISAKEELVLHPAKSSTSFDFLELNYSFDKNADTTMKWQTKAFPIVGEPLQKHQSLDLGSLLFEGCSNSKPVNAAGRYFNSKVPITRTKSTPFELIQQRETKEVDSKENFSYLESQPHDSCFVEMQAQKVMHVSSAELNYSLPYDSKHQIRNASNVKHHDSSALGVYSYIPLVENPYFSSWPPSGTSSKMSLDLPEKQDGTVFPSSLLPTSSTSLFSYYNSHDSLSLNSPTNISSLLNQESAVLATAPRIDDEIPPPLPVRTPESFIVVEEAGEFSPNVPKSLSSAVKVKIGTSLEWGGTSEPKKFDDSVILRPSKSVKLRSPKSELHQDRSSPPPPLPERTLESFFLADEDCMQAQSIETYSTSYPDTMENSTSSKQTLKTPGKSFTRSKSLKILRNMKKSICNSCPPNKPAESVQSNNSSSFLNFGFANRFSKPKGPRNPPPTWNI

activation, inactive:
O=C(NC1CCC(O)CC1)c1ccc(S(=O)(=O)NCc2ccco2)cc1 (configuration not stated) 8.1%, O=C(CN1C(=O)NC(Cc2ccccc2)(Cc2ccccc2)C1=O)NCC1CCCCC1 0.3%, CCC(C)NC(=O)c1ccccc1NC(=O)c1ccccc1N(C)S(C)(=O)=O (configuration not stated) 0.7%, CC(C)C(=O)NC(=S)Nc1ccccc1F -2.4%, COc1cc(N2CCCC2)c(OC)cc1/C=C(/C#N)c1cccc(Br)c1 -2.3%, COC(=O)CSc1nc(C)c2ccc(OC)cc2n1 -3.9%, CC1=NN(/C(=N\c2nnc(C)s2)Nc2ccccc2)[C@H](c2ccc(C)cc2)S1 -6.4%, O=C(CCNS(=O)(=O)c1ccccc1C(F)(F)F)NCc1ccc2c(c1)OCO2 13.9%, CN(C(=O)CC(NC(=O)c1ccccc1)(c1ccccc1)c1ccccc1)c1ccccc1 -4.3%, CCOc1ccc(NC(=O)C2CC(=O)N=C(N)S2)cc1 (configuration not stated) -0.7%, COc1cc(/C=C(\C#N)c2nc3c(s2)CC(C)CC3)ccc1O (configuration not stated) -3.9%, CCSc1nnc(-c2cc3c(s2)-c2ccccc2CC3)o1 -3.7%, COc1ccc(CNc2ccc3c(c2)CCC3)cc1OC -10.3%, COc1ccc(NC(=O)C2C3C=CC(C3)C2C(=O)NCc2ccccn2)c(OC)c1 (configuration not stated) -5%, CO/N=C/c1ccc(N2CCN(C(=O)c3cccc(Cl)c3)CC2)c([N+](=O)[O-])c1 -0.2%, Cc1ccc(NS(=O)(=O)c2c(C)[nH]c(=O)[nH]c2=O)cc1C 0.8%, CN(C)C(=O)c1cc(Br)ccc1Cl -3.6%, COc1cc(C)c(C(C)C)cc1S(=O)(=O)n1ccnc1 9.7%, CCSc1ccccc1C(=O)NCc1ccc(OC)cc1 -18.7%, N#C/C(=C/c1ccc(Cl)cc1)NC(=O)c1ccccc1 -6.7%, O=C(/C=C/c1ccc(Cl)cc1Cl)c1cccnc1 2.2%, Cn1ncc2c(Nc3cccc4ccccc34)ncnc21 -5%, CCOC(=O)Cn1c(-c2cccnc2Cl)nc2ccccc21 15.2%, O=C1CC(C(F)(F)C(F)(F)C(F)(F)C(F)(F)F)=Nc2ccccc2N1 1.9%, COc1cc(C(=S)N2CCOCC2)cc(OC)c1OC(=O)c1cc([N+](=O)[O-])cc([N+](=O)[O-])c1 -4.3%, CCOC(=O)C1=C(c2ccccc2)N=C2SCC(=O)N2C1c1ccc(O)c(OC)c1 (configuration not stated) 6.1%, CC(C)(CCl)C(=O)Nc1ccc(Sc2ccc(F)cc2)cc1 1.3%, Cc1ccccc1-n1c(C)cc(/C=C2\NC(=O)NC2=O)c1C 12.1%, CC1=CC(=O)C=CC1(C)C(Cl)(Cl)Cl (configuration not stated) 3.7%, CS(=O)(=O)N(CC(=O)N1CCN(Cc2ccccc2)CC1)c1ccc2c(c1)OCCO2 -3.3%, Cc1cc(Nc2ccccc2)n(CCC#N)n1 -4.9%, CN(C)c1ccc(NC(=S)N(CCc2ccccc2)C2CC(=O)N(c3c(Cl)cccc3Cl)C2=O)cc1 (configuration not stated) -8.5%, CCCc1nc2ccccc2c(C(=O)OCC(=O)c2ccc3c(c2)NC(=O)CO3)c1CC 3.9%, CCOc1ccc(-c2nc(C)sc2CC(=O)O)cc1 14.3%, CCCc1nc2oc3c(OCC)ncnc3c2c2c1COC(C)(C)C2 -1.3%, C/C(=N/NC(=O)c1ccc(NC(=O)c2ccc(F)cc2)cc1)c1ccccc1 -1.9%, Cc1ccc(N2C(=O)CC(Sc3ncn[nH]3)C2=O)cc1 (configuration not stated) -8.7%, CCCCN(CC)CCNC(=O)c1[nH]c(C)c(C(C)=O)c1C 1.3%, C=CCN(C(=O)Nc1ccc2oc(C)nc2c1)c1ccccc1 -7.1%, CCN(CC)CCn1c2ccc(Cl)cc2c2nc(C)sc21 -0.1%, COC(=O)CSc1nc2c(c(C3CC=CCC3)c1C#N)CCC2 (configuration not stated) -5.9%, CCOc1c(Br)cc(/C=C2\C(=O)N(CCC#N)N=C2C)cc1OC -0.1%, Cc1cccc(NC(=O)c2ccc(OCC(=O)NCc3ccccc3)cc2)c1C 6%, O=C(CSCc1ccc([N+](=O)[O-])cc1)Nc1cccc(C(=O)Nc2ccccc2C(=O)O)c1 1.6%, COC(=O)C1=C(C(=O)OC)C2(OC1c1ccc(Br)cc1)C(=O)c1ccccc1C2=O (configuration not stated) -2.6%, COc1cccc2cc(C(=O)N3CCN(C(=O)c4ccccc4)CC3)c(=O)oc12 17.4%, O=C(Cc1c(O)c2ccccc2[nH]c1=O)NCc1ccccc1 3.6%, CCCCCCc1cc2cc(-c3nnc(-c4cccc(OC)c4)o3)c(=O)oc2cc1O -30.3%, Cc1ccc(-c2nc3ccccc3[nH]2)cc1NC(=O)c1sc2ccccc2c1Cl -22.6%, Cc1noc(C)c1CSCC(=O)Nc1nc2ccc(Oc3ccccc3)cc2s1 1.8%, CC(C)NC(=O)c1ccccc1S(=O)c1ccccc1C#N (configuration not stated) 4%, O=C(COc1ccc2c(C(F)(F)F)cc(=O)oc2c1)Nc1ccc2c(c1)OCCO2 -12.8%, O=C(Nc1ccc2c(c1)CCC2)c1cccc(S(=O)(=O)N2CCN(c3ccc(F)cc3)CC2)c1 -11.2%, COc1ccccc1CNS(=O)(=O)c1ccc(C)cc1 -13.5%, Cc1nn(Cc2ccc(F)cc2)c(C)c1NC(=O)c1noc2c1CCc1ccccc1-2 7.1%, COC(=O)c1ccccc1NC(=O)Cc1ccccc1OC -0.7%, O=C1OC(c2ccc(Cl)cc2)=N/C1=C\c1cccnc1 7.7%, COc1ccc(OC)c(-n2nnnc2SCC(=O)Nc2cc(C)ccc2OC)c1 2.6%, CCN(CC)C(=O)CSc1nc2ccccc2o1 8.6%, O=C(Nc1ccccc1)OCc1cn(-c2ccc(Cl)cc2)nn1 -1.5%, O=C(COC(=O)c1ccccc1SCC(=O)NC1CCCCC1)NC1CCCCC1 -5.6%, O=C(CN1CCN(c2ccc(Cl)cc2)CC1)N1CCCC1 -12%
